Compound activity as filed in PubChem.
Compounds with a hit are over-represented: about 0.76% of the library has one in this group of screens.
Mtb betalactam: beta-lactam sensitization of Mtb H37Rv; 0.27% of 330,000 active; AID 434955; inhibition, % at 25 µM; M. tuberculosis H37Rv growth with meropenem, percent inhibition; call rule not given here;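 note: growth measured after seven days incubation then overnight dye step; 0% = bacteria only wells and 100% = bacteria with antibiotic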
Vc quorum ag: inducers of Vibrio cholerae quorum light production without autoinducers. V. cholerae BH1578 lux reporter, luminescence, 6 h. activation, % at 18.7 µM. 0.16% of 350,000 active. AID 588436; in the data active = activation mostly above about 9.7%, no sharp cut-off
FadD28 binding: blocks FadD28 binding to the bisubstrate probe; fluorescence polarization; inhibition, % at 12.5 µM; 0.22% of 360,000 active; in the data active = inhibition above about 8.5%, passing the limit was not always enough
PrP UTR inh: suppresses PrP 5' UTR mRNA reporter expression | cell-based PrP 5' UTR mRNA reporter, plate reader | inhibition, % (test concentration not listed) | 0.35% of 340,000 active | AID 488862; in the data active = inhibition above about 52%; note: 0 = median of the neutral control wells
Rv3671c protease: Rv3671c (M. tuberculosis) protease inhibition | P9WHR9 | 0.048% of 320,000 active | inhibition, % at 5.96 µM | AID 2606; in the data active = inhibition above about 38%;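 note: extracellular domain of Rv3671c used as enzyme; 0% = enzyme with DMSO and 100% = no enzyme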
UGM FP inh: inhibitors of M. tuberculosis UDP-galactopyranose mutase; P9WIQ1; purified UGM, fluorescence polarization probe displacement; inhibition, % at 10 µM; 0.06% of 320,000 active; AID 504406; in the data active = inhibition above about 10%, passing the limit was not always enough
Target sequence (P9WIQ1 whole entry, looked up): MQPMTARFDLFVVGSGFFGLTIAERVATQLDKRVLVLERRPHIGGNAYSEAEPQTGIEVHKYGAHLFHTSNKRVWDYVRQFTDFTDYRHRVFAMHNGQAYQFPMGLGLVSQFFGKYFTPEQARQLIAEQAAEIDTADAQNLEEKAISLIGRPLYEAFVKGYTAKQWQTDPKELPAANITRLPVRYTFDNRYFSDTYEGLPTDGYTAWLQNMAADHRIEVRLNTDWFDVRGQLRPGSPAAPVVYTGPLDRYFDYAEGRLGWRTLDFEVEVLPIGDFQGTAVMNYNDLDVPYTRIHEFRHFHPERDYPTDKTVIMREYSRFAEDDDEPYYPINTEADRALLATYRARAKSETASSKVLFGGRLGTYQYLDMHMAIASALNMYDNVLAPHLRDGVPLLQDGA
An asterisk follows results filed as active; i = inactive; · = no result given; + = active, no number; ! = not confirmed by another sample.

SMILES	Mtb betalactam	Vc quorum ag	FadD28 binding	PrP UTR inh	Rv3671c protease	UGM FP inh
C[C@@H]1CN([C@@H](C)CO)C(=O)c2cc(-c3ccccc3F)cnc2O[C@H]1CN(C)Cc1cccc(F)c1	·	i	-2	·	·	·
CN(CC(=O)Nc1ccc(F)c(F)c1F)C(=O)C1CCCO1 (stereo not drawn)	-9	i	-1	-3	3	-3
O=C(CCN1C(=O)/C(=C\c2ccco2)SC1=S)Nc1ccc(C(=O)O)c(O)c1	7	i	15*	8	-17	1
CC(=O)Nc1ccc(S(=O)(=O)Nc2nc3ccccc3nc2Nc2ccc(C(=O)O)c(O)c2)cc1	-3	i	25*	-10	-6	3
COc1cc(C(O)c2nc3ccccc3s2)cc(OC)c1OC (stereo not drawn)	3	i	24*	-23	-3	1
O=C(O)C(c1ccccc1)N1C(=O)/C(=C\c2ccc(-c3ccc(Br)cc3)o2)SC1=S (stereo not drawn)	·	0	27*	-16	·	·
CCOC(=O)c1c(C)[nH]c(C)c1C(=O)COC(=O)c1cccc(S(=O)(=O)N(CC)CC)c1	-4	i	-3	-7	-10	0
COC(=O)Cn1cc(C=C2C(=O)N(C)C(=O)N(C)C2=O)c2ccccc21	0	·	·	·	-12	14*
COC(=O)c1ccccc1NC1=C/C(=N\S(=O)(=O)c2ccc(C(=O)O)cc2)c2ccccc2C1=O	53	0	24*	-8	-92	0
CC(CCC(C)C(C)(C)C)[C@@H]1CC[C@H]2C3C[C@H](OS(O)(=S)=S)[C@H]4C[C@H](OS(O)(=S)=S)[C@@H](OS(O)(=S)=S)C[C@]4(C)[C@H]3CC[C@]12C (stereo partly drawn) (tested in a mixture with another compound)	2	i	65*	-20	-66	1
O=C(CCc1ccccc1)N1CCN(Cc2ccc(F)cc2Cl)CC1	-9	i	-1	8	-3	1
O=C(COC(=O)CCCN=C1NS(=O)(=O)c2ccccc21)NNC(=O)c1ccccc1	-3	-1	1	7	11	3
COc1ccc(C(=O)NCCc2c[nH]c3ccccc23)cc1S(=O)(=O)N1CCOCC1	-6	3	8.4*	-17	2	1
C=Cc1c(C)c2cc3[nH]c(cc4nc(cc5nc(cc1[nH]2)C(C)=C5CCC(=O)O)C(CCC(=O)O)=C4C)c(C)c3C=C	-1	-1	43*!	-13	32	-3
CCC1(CC)Cc2ccccc2-c2nc(-c3ccccc3)oc(=O)c21	-1	32*	0	-27	-7	-2
COC(=O)c1ccc(-n2c(C)cc(C(=O)CSc3ccc(NC(C)=O)cc3)c2C)cc1	56	0	-4	-5	-5	-1
O=C(COC(=O)c1cccc(NS(=O)(=O)c2ccc(F)c(F)c2)c1)NC(=O)NC1CCCCC1	-2	0	32*	-15	-62	-2
O=C(Cc1c(F)cccc1Cl)Nc1ccc(S(=O)(=O)N2CCOCC2)cc1	-3	7	-2	2	-3	1
O=C(O)c1cccc(N/N=C/c2cccnc2)c1	·	0	0	-21	·	·
CCOC(=O)c1nn(-c2ccc(C)cc2)cc1O	61	+	0	-71	-1	-1
CCN(CC)C(=O)c1ccc2c(c1)C1C=CCC1C(C(=O)O)N2 (stereo not drawn)	3	0	12*	-6	·	3
O=C(CCCN1C(=O)/C(=C\c2ccco2)SC1=S)Nc1ccc2ccccc2c1	-8	0	-1	-39	-13	-1
COCc1cc(=O)n2[nH]cc(-c3ccccc3)c2n1	·	-1	-1	-18	-1	-2
O=C1c2cccc3c(N4CCCCC4)ccc(c23)C(=O)N1c1ccccn1	·	-5	0	-28	-3	10*
COc1cccc(/C=N/Nc2nc(C)cc(=O)[nH]2)c1OC	-2	0	13*	-19	12	0
SMILES	Mtb betalactam	Vc quorum ag	FadD28 binding	PrP UTR inh	Rv3671c protease	UGM FP inh
O=C(C(Cl)Cl)N1CC2CCC(CC2)C1	·	3	-1	0	·	·
CCC1(CC)NC(=O)N(CC(=O)OCC(=O)c2ccccc2OC)C1=O	-6	i	-2	-14	-14	0
Cc1nc(NC(=O)c2ccccc2)sc1-c1csc(Nc2cccc(F)c2)n1	0	·	·	·	-14	-2
CCn1c(COc2ccc(C)cc2)nnc1SCC(=O)Nc1cc(OC)ccc1OC	-16	29*	-2	-17	3	1
COc1ccc(C(=O)N2CCCC(c3cc(C(=O)NCc4ccc(F)cc4)no3)C2)cc1 (stereo not drawn)	·	-1	-2	·	·	·
COc1cccc(/C=N/n2c(C3CCCCC3)n[nH]c2=S)c1O	-1	i	15*	-12	·	4
CN1CCN(c2ccc(CNC(=O)C3Cc4c(-c5ccccc5)ccnc4O3)cc2)CC1 (stereo not drawn)	·	i	0	·	·	·
Cc1c(Cc2ccccc2)sc(/N=C/c2c(O)ccc3ccccc23)c1C(N)=O	1	0	-1	-20	-12	0
O=c1c2ccccc2nc(SCc2ccccc2Cl)n1Cc1ccccc1	-8	26*	-5	-24	-9	-1
Cc1cn([C@H]2C[C@H](O)[C@@H](CCC(=O)NCc3cccc4ccccc34)O2)c(=O)[nH]c1=O	·	·	-1	·	·	·
NS(=O)(=O)c1cccc(NS(=O)(=O)c2ccc(/C=C/C(=O)OCC(=O)c3ccccc3)cc2)c1	8	i	10*	-19	-17	1
COc1ccc(/C=C/c2cc(C(=O)O)c3ccccc3n2)cc1	0	i	-4	71*	-11	7
COC(=O)c1sc2nc(-c3ccco3)ccc2c1N	-12	0	1	-88	5	2
COc1cc(O)oc1C=Nc1ccc(Cl)cc1	-5	26*	0	0	-18	-2
CC(=O)N1CCN(CC(O)COc2ccc(Br)cc2)CC1 (stereo not drawn)	-1	i	-3	-9	6	0
N/C(=N\OC(=O)c1ccc2ccccc2c1)c1ccncc1	3	2	-3	-22	-11	1
O=c1[nH]c(N/N=C/c2cc3c(cc2[N+](=O)[O-])OCO3)nc2ccccc12	-3	0	-3	-10	1	0
COC(=O)Cc1c(O)ccn(Cc2ccc(Cl)c(Cl)c2)c1=O	0	0	-4	-7	4	-1
CCCc1cc(=O)oc2c(C)c3occ(C)c3cc12	64	23*	-2	5	-9	0
COc1ccc2c(c1)Cc1cc(NC(=O)c3ccccc3-c3ccccc3C(=O)O)ccc1-2	·	i	11*	·	·	·
